Measurements as given in PubChem BioAssay AID1863 (Southern Research Specialized Biocontainment Screening …, 2009).
The campaign covered roughly 300,000 compounds. About 480 (0.16%) were called active.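 How the source made its calls: active means inhibition over 29.93%, a cutoff 3 SD above the screen mean, later confirmed by dose response; inconclusive means inhibition over 29.93% but no dose response follow-up; inactive means inhibition at most 29.93% or unconfirmed.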 These entries were drawn from the full list. Results with a measured potency or affinity are listed apart.

Test: PhoP-dependent GFP reporter repression – Salmonella Typhimurium, primary screen (AID 1863);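 further: 0% = low Mg2+ inducing control and 100% = high Mg2+ repressing control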
Details: S. Typhimurium PhoP-regulated promoter GFP reporter, 4 h; at 50 µM; hits give high values

inhibition, inactive:
CC1CCc2c(nc3ncnn3c2N2CC(C)OC(C)C2)C1 (stereo not drawn) -10.6%
Cc1ccc(S(=O)(=O)CCC(=O)Oc2ccc(-c3nnco3)cc2)cc1 -2.63%
COc1cccc(CN2CCN(Cc3cc(OC)c(OC)cc3OC)CC2)c1 -6.37%
O=C(N/N=C/c1ccccc1F)c1cccc2ccccc12 -1.58%
COc1ccc(C(=O)N/N=C/c2c[nH]c3ccccc23)cc1 4.37%
COc1ccc2cc(C(=O)N/N=C/c3sc4ccccc4c3O)ccc2c1 9.41%
O=C(N/N=C/c1ccccc1O)c1cccc2ccccc12 7.21%
CCC(=O)N1CCc2cc(Br)cc(S(=O)(=O)CCC(=O)NCCOC)c21 1.63%
COC(=O)[C@@H](NC(=O)Nc1ccc(OC(F)(F)F)cc1)C(C)C -9.58%
O=C1CC(c2ccccc2Cl)Cc2c1cnn2-c1nc2ccccc2s1 (stereo not drawn) -5.22%
Cc1nn(C)c(C)c1CN(C)C(=O)CCCC(=O)O -3.44%
CCOc1ccccc1-c1ccc(C(=O)NCc2ccccc2)o1 -2.75%
Cc1c(Cl)cccc1NC(=O)CNC(=O)c1ccc(F)cc1 -6.63%
O=C1C(=O)N(CCO)C(c2cccc(F)c2)/C1=C(\O)c1ccc(Cl)cc1 (stereo not drawn) 0.663%
O=C(COC(=O)CCCN1C(=O)c2cccc3cccc(c23)C1=O)Nc1cccc(Br)c1 5.32%
Cc1ccc(C2=NN(CC(=O)NCc3ccccn3)C(=O)CC2)cc1 15.1%
O=C(Nc1cccc(Cl)c1)NC1CCS(=O)(=O)C1 (stereo not drawn) 0.08%
CCCCCC[N+](C)(C)CC/C=C1/c2ccccc2Sc2ccc(Cl)cc21 -5.82%
CCCCCCCCCCC[N+](C)(C)CC/C=C1/c2ccccc2Sc2ccc(Cl)cc21 0.18%
O=C(O)c1ccccc1SSc1ccccc1C(=O)O -0.72%
CCC(Sc1ccccc1C(=O)O)C(=O)O (stereo not drawn) -0.12%
O=C1C(Cl)=C(Nc2ccccc2)C(=O)c2ccccc21 4.63%
CCNC1=C(Cl)C(=O)c2ccccc2C1=O 22.7%
O=C(CCCN1C(=O)c2ccccc2C1=O)Nc1ccccn1 -1.86%
CCC1(c2ccccc2)NC(=O)N(CC(=O)Nc2cc(S(=O)(=O)N3CCOCC3)ccc2OC(C)C)C1=O (stereo not drawn) -0.1%
COc1ccc(C(=O)CCC(=O)NCCc2c[nH]c3ccccc23)cc1 8.52%
Cc1cccc(NS(=O)(=O)c2cccs2)c1 16.6%
Cc1nc([N+](=O)[O-])c(Br)n1CC(=O)c1ccc(Br)cc1 8.26%
Cc1nc([N+](=O)[O-])c(Br)n1CC(=O)c1ccc(F)cc1 7.24%
O=[N+]([O-])c1c(Nc2ccccc2O)cc(Cl)c2nonc12 16.1%
Nc1cc(Nc2ccccc2)c2nonc2c1[N+](=O)[O-] -3.49%
Nc1cc(N2CCCCCC2)c2nonc2c1[N+](=O)[O-] -3.85%
O=[N+]([O-])c1c(Nc2ccc(O)cc2)cc(Cl)c2nonc12 20%
Cc1c(NC(=O)c2ccc(S(=O)(=O)N3CCOCC3)cc2)c(=O)n(-c2ccccc2)n1C -7.51%
OCCC1CN(Cc2cccn2-c2ccccn2)CCN1C1CCCC1 (stereo not drawn) -4.15%
COc1ccccc1C(c1nnnn1C1CCCC1)N1CCN2CCCC2C1 (stereo not drawn) 2.8%
CCC1(C)Cc2c(sc3nc(SCC(=O)c4ccccc4)[nH]c(=O)c23)CO1 (stereo not drawn) -14.9%
Nc1nonc1C(=O)N/N=C/c1ccc(Br)o1 -2.96%
Nc1nonc1C(=O)N/N=C/c1cc2c(cc1Br)OCO2 3.06%
Nc1nonc1-n1nnc(C(=O)N/N=C/c2c(Cl)cccc2Cl)c1CSC1=NCCS1 6.32%
Nc1nonc1-n1nnc(C(=O)N/N=C/c2ccc(Br)cc2)c1CSC1=NCCS1 44.3%
O=C(NCc1ccco1)C1CCCN(S(=O)(=O)c2ccc(Cl)cc2)C1 (stereo not drawn) 0.1%
COc1ccc(-c2cccc(NC(=O)COc3ccc(Cl)cc3)c2)nn1 -8.03%
CCCCCCCCCC[n+]1cccc(C(=O)N(CC)CC)c1 11%
CCCCCCCC[n+]1cccc(C(=O)N(CC)CC)c1 7.46%
CCC(=O)NC(=S)Nc1ccc(N2CCN(C(=O)c3ccc(Cl)cc3)CC2)cc1 2.66%
CC(=O)/C=C1\SC(CC(=O)O)C(=O)N1c1ccccc1 (stereo not drawn) -3.51%
COc1ccc2nc(SCC(N)=O)cc(C)c2c1 -2.01%
CN1CCCC(CN2c3ccccc3Sc3ccccc32)C1 (stereo not drawn) 5.69%
CC1CCN(CC(O)CN2c3ccccc3Sc3ccccc32)CC1 (stereo not drawn) 11.3%
O=C(O)c1cccc(N/N=C/c2cc(Br)cc(Br)c2O)c1 -5.01%
Cc1c(N=Cc2cc(Br)cc(Br)c2O)cccc1C(=O)O 20.2%
N#CCCn1nc(-c2ccccc2)c2ccccc2c1=O 0.37%
Cc1ccc(N2C(=O)Nc3ccccc3C2(O)C(=O)N2CCN(c3ccccn3)CC2)cc1C (stereo not drawn) 1.22%
O=C(CS(=O)(=O)c1ccccc1)NC1CCCCC1 -0.8%
CC(CC(=O)Nc1ccccc1)NCCCN1CCCC1=O (stereo not drawn) -13.5%
COc1ccc(C(=O)Nc2ccccc2C(=O)N2CCCCC2C)cc1 (stereo not drawn) -7.49%
NC(N)=NN=C1CCC(c2ccccc2)CC1 (stereo not drawn) -4.95%
Cc1ccc(S(=O)(=O)N2CC(=NN=C(N)N)C2)cc1 6.04%
COc1ccc(/C=N/NC(=O)c2ccc(COc3ccccc3Cl)o2)cc1 2.77%
CC(=O)Nc1ccc(Nc2nnc(-c3ccc(C)c(S(N)(=O)=O)c3)c3ccccc23)cc1 -2.89%
CC1=C(C)C(=O)C(N2CCOCC2)=CC1=O -8.01%
CC(C)(C)C1=CC(=O)C(N2CCOCC2)=CC1=O -2.73%
